High-throughput results: PubChem, National Center for Advancing Translational Sciences (NCATS)
Shown are actives, neighbours in structure and some others; about 1.6% of the full set was active somewhere.
ALOX12 inh: blocks human arachidonate 12S-lipoxygenase; actives 1.1% (n = 580,000); Potency, µM (doses to about 108 µM), for inactives: at the top dose activity change, negative = inhibition, hits mostly inhibitors; purified 12hLO, xylenol orange hydroperoxide absorbance; P18054; also: % is scaled to controls: 0 for no effect and ±100 for the full control effect
Target sequence (P18054 whole entry, looked up): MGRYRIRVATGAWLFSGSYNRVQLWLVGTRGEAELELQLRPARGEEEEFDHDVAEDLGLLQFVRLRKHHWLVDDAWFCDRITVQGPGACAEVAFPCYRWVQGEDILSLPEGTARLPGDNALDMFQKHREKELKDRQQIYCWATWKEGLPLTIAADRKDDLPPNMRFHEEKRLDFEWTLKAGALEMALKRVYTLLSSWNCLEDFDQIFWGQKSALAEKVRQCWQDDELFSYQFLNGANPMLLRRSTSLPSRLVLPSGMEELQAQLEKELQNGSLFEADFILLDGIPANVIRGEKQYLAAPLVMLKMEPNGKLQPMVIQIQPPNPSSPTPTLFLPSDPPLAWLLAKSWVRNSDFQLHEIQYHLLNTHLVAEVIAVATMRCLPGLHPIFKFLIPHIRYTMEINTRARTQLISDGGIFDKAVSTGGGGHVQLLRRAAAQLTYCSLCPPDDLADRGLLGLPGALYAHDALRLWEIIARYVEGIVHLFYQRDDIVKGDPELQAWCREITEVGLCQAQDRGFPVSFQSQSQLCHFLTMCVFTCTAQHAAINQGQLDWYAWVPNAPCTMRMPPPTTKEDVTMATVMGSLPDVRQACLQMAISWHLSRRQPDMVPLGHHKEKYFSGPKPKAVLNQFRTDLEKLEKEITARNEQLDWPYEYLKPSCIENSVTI
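Purified human 12hLO at 150 nM in 25 mM Hepes, 0.01% Triton X-100, pH 7.0, preincubated 15 min at room temperature with compound. Reaction started with 40 uM arachidonic acid, 30 min at room temperature. Hydroperoxide measured by Fe-xylenol orange, 573/405 nm absorbance ratio.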
FUS suppressor: rescues growth of FUS-expressing yeast. AID 1347120. Potency, µM (highest dose often 76.6 µM), most hits filed as activators. S. cerevisiae FUS-expressing, growth rescue, OD600, 24 h. actives 0.24% (n = 390,000);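 also: plate controls were DMSO vehicle for no effect and reference control for full effect; nearly all actives have a fitted effect of over 55% in size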
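S. cerevisiae expressing FUS from galactose induction served as the toxicity model. Growth after 24hr at 30C, read as absorbance at 600 nm, indicates suppression of toxicity; compounds dosed at several concentrations.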
gsp antag: gsp mutant antagonism; gsp-mutant cells, cAMP HTRF, 30 min; Potency, µM (top dose mostly 76.9 µM), without a hit: at the top dose activity change, negative = inhibition, actives largely listed as inhibitors; actives 0.4% (n = 340,000); AID 624288; calls by dose curve; cell line not stated here;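 also: intracellular cAMP measured with PDE inhibitor Ro 20-1724 present during compound exposure; % is scaled to controls: 0 for no effect and ±100 for the full control effect; nearly all actives have a fitted effect of over 65% in size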
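Cells, 2000/well, grown 16–24 h in DMEM 10% FBS with 0.5 mg/ml G418, then compounds plus […] (300 uM addition stock), 30 min at 37C. cAMP read by HTRF (cAMP-d2 and anti-cAMP antibody-K in lysis buffer) after 30 min RT.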
gsp ag: activates gsp, the McCune-Albright syndrome mutation; gsp mutant cells, cAMP HTRF, 30 min; Potency, µM (top dose mostly 76.9 µM), for inactives: at the highest dose activation (cAMP increase), hits mostly activators; actives 0.13% (n = 340,000); AID 624287; active = well fitted activation curve with a large enough effect; inconclusive = small, poorly fitted or top-dose-only effect, or another doubt; inactive = no such curve, though single readings can be large or run the other way; cell line not stated here;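 also: phosphodiesterase inhibitor Ro 20-1724 added with compounds to block cAMP breakdown; nearly all actives have a fitted effect of over 60% in size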
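Cells in DMEM/10% FBS with G418 were pretreated with compounds in DMSO plus […] (300 uM stock) for 30 min at 37C. cAMP was measured by HTRF (cAMP-d2 plus anti-cAMP antibody-K) after 30 min at room temperature.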
Mito fusion act: mitochondrial division inhibition or fusion activation; S. cerevisiae fusion-defective mutant growth rescue, CellTiterGlo 48 h; Potency, µM (titrated, usually from 46.1 µM), for the others: at the top dose growth rescue (activation), usual class: activators; actives 0.23% (n = 320,000); also: % of control where 0% means no effect; nearly all actives have a fitted effect of over 45% in size
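Read-out: ATP-based luminescence (CellTiterGlo, 10 min ambient) reporting growth of fusion-defective ts yeast after 48 hours at 37C on glycerol/ethanol YPEG medium in the presence of compound.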
Active calls of the source: *; ! = not active in a repeat; [ ] = another dose, or the depositor's remark. Unless noted, calls follow the shape of the dose curve; as a rule, active = well fitted curve in the direction sought with a large enough effect; inconclusive = small, poorly fitted or top-dose-only effect, or another doubt; inactive = no such curve, though single readings can be large; an effect the other way counts as inactive or inconclusive. Potency is read from the fitted curve at half-maximal effect.

O=C(Nc1ccc(-c2cn3ccsc3n2)cc1)C1COc2ccccc2O1 (stereo not given) was read as ALOX12 inh 0%, FUS suppressor inactive, gsp antag 40µM*, gsp ag -29% and Mito fusion act -5%.
For COc1cccc(C2C(C(=O)c3cccs3)=C(O)C(=O)N2c2cc(C)on2)c1 (stereo not given) the results were ALOX12 inh inconclusive, FUS suppressor inactive, gsp antag 4%, gsp ag inconclusive and Mito fusion act 3%.
Screening COc1ccccc1C(C)N(C)C(=O)CCc1ncc(-c2ccc(F)cc2)o1 (stereo not given) returned ALOX12 inh -24%.
`O=C(COC(=O)CNC(=O)c1ccc(Br)o1)Nc1ccc2c(c1)OCCO2` gave ALOX12 inh inconclusive, FUS suppressor inactive, gsp antag 50µM*, gsp ag -114% and Mito fusion act -1%.
Screening COc1ccccc1-c1cncnc1-n1ccnc1 returned ALOX12 inh 25µM*.
COc1ccc(C(=O)Oc2ccc(C)cc2C(=O)/C=C/c2ccc(F)cc2)cc1 was read as ALOX12 inh 21%.
Screening Cc1ccc2c(c1)c(N=O)c(O)n2Cc1ccc(Cl)cc1 returned ALOX12 inh -41%, FUS suppressor inactive, gsp antag -9%, gsp ag 22% and Mito fusion act 10µM*.
For COC(=O)C1=C(C)N(Cc2ccccc2)C(=S)NC1c1ccc(-c2ccccc2)cc1 (stereo not given) the results were ALOX12 inh 22µM*.
For Cc1ccc(Oc2ccc(NC(=O)c3nn(C)c(=O)c4ccccc34)cc2)cc1 the results were ALOX12 inh -26%.
For O=C(c1cc(O)c(O)c([N+](=O)[O-])c1)c1ccccc1F the results were ALOX12 inh inconclusive, FUS suppressor inactive, gsp antag inconclusive and Mito fusion act 18µM*!.
`O=C(Nc1ccc(F)cc1)c1ccc2c(c1)CC(c1ccc(F)cc1)OC2=O` (stereo not given) gave ALOX12 inh -2%.
`c1ccc(Cc2nn3c(C4COc5ccccc5O4)nnc3s2)cc1` (stereo not given) gave ALOX12 inh -5%, FUS suppressor inactive, gsp antag 7%, gsp ag -3% and Mito fusion act 20%.
For CC(c1nnc(SCC(=O)Nc2ccc(C#N)cc2)n1C)N1C(=O)COc2ccccc21 (stereo not given) the results were ALOX12 inh -11%.
Cc1ncsc1CN1C[C@@H](NC(=O)c2cccnc2)C[C@H]1CO was read as ALOX12 inh 14µM*.
`Cc1ccc(O)c(NC(=O)COc2ccc3c(=O)c(-c4ccccc4)c(C)oc3c2)c1` gave ALOX12 inh -41%.
O=[N+]([O-])c1ccc(-c2cn3c(n2)CCC3)cc1 was read as ALOX12 inh 6%, FUS suppressor inactive, gsp antag 4%, gsp ag 14µM* and Mito fusion act 0%.
CC1Cc2nc(SCC(=O)N3CCN(c4ccccc4)CC3)n(CCc3ccccc3)c(=O)c2S1 (stereo not given) was read as ALOX12 inh 27%, FUS suppressor 14µM*, gsp antag -25%, gsp ag -4% and Mito fusion act 18%.
`CCOC(=O)c1ccc(N=c2ssnc2Cl)cc1` gave ALOX12 inh 2.2µM*, FUS suppressor inactive, gsp antag -26%, gsp ag -5%[15.4 µM] and Mito fusion act 1%.
For Oc1cc(O)cc(/C=C/c2ccc(O)c(O)c2)c1 the results were ALOX12 inh 7.9µM*!, FUS suppressor inactive, gsp antag -18% and Mito fusion act inconclusive.
Screening Cc1cc(SCC(=O)N/N=C/c2ccc(O)c(O)c2)c(C)cc1Br returned ALOX12 inh 6.3µM*, FUS suppressor inactive, gsp antag -18%, gsp ag -39% and Mito fusion act 8%.
`O=C(Cn1c(=O)n(CCc2ccccc2)c(=O)c2sccc21)c1ccccc1Cl` gave ALOX12 inh -29%.
Screening COc1cc(-c2cc(C(=O)Nc3cccc(S(=O)(=O)N(C)C)c3)c3ccccc3n2)cc(OC)c1OC returned ALOX12 inh -15%, FUS suppressor inactive, gsp antag -9%, gsp ag -16%[15.4 µM] and Mito fusion act 1%.
COc1ccc2c(c1)c1ccc3c(c1n2C)C(=O)C=CC3=O was read as ALOX12 inh 0.71µM*, FUS suppressor inactive, gsp antag -10%, gsp ag inconclusive and Mito fusion act -15%.
`O=C(CSc1nnc(-c2ccncc2)o1)c1cccc([N+](=O)[O-])c1` gave ALOX12 inh -4%, FUS suppressor inactive, gsp antag -12%, gsp ag 5%[15.4 µM] and Mito fusion act 2%.
Screening O=c1c2nnn(Cc3ccccc3)c2ncn1Cc1nc(-c2ccc(OC(F)(F)F)cc2)no1 returned ALOX12 inh 0%.
C/C(CC(=O)Nc1ccc(Cl)c(Cl)c1)=N\NC(N)=S was read as ALOX12 inh 1µM*, FUS suppressor inactive, gsp antag 1%, gsp ag -15% and Mito fusion act -4%.
Screening CN(Cc1ccccc1)S(=O)(=O)c1ccc(NC(=S)NC(=O)C2CCCCC2)cc1 returned ALOX12 inh 18µM*, FUS suppressor inactive, gsp antag 6%, gsp ag -16%[15.4 µM] and Mito fusion act 3%.
COc1ccc2ccc(OCC(=O)NC3CCCC3)cc2c1 was read as ALOX12 inh -21%.
COc1ccc(-n2c(=S)[nH]c3cc(C(=O)NCc4ccccc4)ccc3c2=O)c(OC)c1 was read as ALOX12 inh inconclusive, FUS suppressor inconclusive, gsp antag 20µM*, gsp ag 9%[15.4 µM] and Mito fusion act 0%.
For CC(=O)Nc1ccccc1-c1c(C)nn2c1N(CCCc1ccccc1)CCC2 the results were ALOX12 inh 16µM*.
COC(=O)c1c(-c2ccco2)csc1NC(=O)C1CC=CCC1C(=O)O (stereo not given) was read as ALOX12 inh inconclusive, FUS suppressor inactive, gsp antag -4%, gsp ag 32µM* and Mito fusion act 2%.
For CCOC(=O)N1CCN(C(=O)CSCC(=O)Nc2nc(-c3ccc(-c4ccccc4)cc3)cs2)CC1 the results were ALOX12 inh 5%, FUS suppressor inconclusive, gsp antag 25µM*, gsp ag -59% and Mito fusion act 1%.
Screening Cc1nc2nc(NCc3cc(F)cc(F)c3)[nH]n2c(=O)c1CCO returned ALOX12 inh -21%.
`CCC1CCCCN1C(=O)Cn1cccc1-c1nc(-c2ccc(C)cc2)no1` (stereo not given) gave ALOX12 inh 5%.
`COc1ccccc1CNCc1ccc(C)cc1` gave ALOX12 inh 1µM*, FUS suppressor inactive, gsp antag 14%, gsp ag 1% and Mito fusion act -3%.
